In the supplement of paper PMC6555819:

What was measured:
Assay in all cases: PBM binding z-score (relative to random genomic background probes); higher = stronger binding; sequences stand for … in GC…GCGATTGACAGCGTAGAATGAAGG
[1] = tested on: RARb homodimer (NR concentration 270 nM)
Summary of the method: (§1)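 Scanned fluorescence from custom Agilent 4×180K protein-binding microarrays was regression-normalized. Binding z-scores use random background probes as reference. Ligand-free nuclear receptor dimers were incubated on the arrays for 1 h and detected with antibodies against each partner (one per run).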

[2] = tested on: RARg:RXRa (NR concentration 270 nM, RXRa partner concentration 90 nM)
Summary of the method: as §1

[3] = tested on: RARg homodimer (NR concentration 270 nM)
Summary of the method: as §1

[4] = tested on: RXRa DBDmut IVT, anti-RXR (DBD mutation: RXRa K156A/R161A, NR concentration 90 nM)
Summary of the method: as §1

[5] = tested on: RXRa homodimer (NR concentration 180 nM)
Summary of the method: as §1

[6] = tested on: THRa:RXRa (NR concentration 90 nM, RXRa partner concentration 90 nM)
Summary of the method: as §1

[7] = tested on: THRa homodimer (NR concentration 90 nM)
Summary of the method: as §1

[8] = tested on: VDR homodimer (NR concentration 270 nM)
Summary of the method: as §1

Row | Sequence | PBM binding z-score [1] | PBM binding z-score [2] | PBM binding z-score [3] | PBM binding z-score [4] | PBM binding z-score [5] | PBM binding z-score [6] | PBM binding z-score [7] | PBM binding z-score [8]
1 | CAGCCTAGGTCAGGGCCAGAATAGGAGGAACGTT | 2.24 | 2.81 | 3.54 | -0.145 | 1.6 | 1.84 | 0.0772 | -0.324
2 | CGTCCAAGGTCAATCCTAGGTCAGTGAAAGCATT | 5.21 | 7.69 | 6.57 | 3.57 | 5.38 | 4.72 | 3.63 | 3.06
3 | ACAATTAGTTGAGACGAGGGCAACCGATAGGTTG | 1.5 | 0.974 | 0.94 | 0.611 | 0.718 | 2.74 | 0.375 | 1.07
4 | AGAAGGAGGTTATTAAGATCAGGGAATTGCGGTC | 1.32 | 0.881 | 0.837 | 0.39 | 1.36 | 1.18 | 0.884 | 1.23
5 | GCGACTGGGGCATCAGCAGGTTGCCATAACTTAA | 0.046 | -0.0231 | -0.244 | -0.343 | -0.273 | -0.00785 | -0.582 | -0.425
6 | AATACAGGGTCACTAGGCCAGAGCAGGTACGAAT | 3.36 | 5.15 | 5.08 | 2.67 | 5.66 | 3.31 | 1.07 | 2.39
7 | ACTAGTTGGTCAGCTGCGGTCACACACAATTCGG | 2.82 | 1.23 | 1.87 | 0.356 | 0.636 | 2.65 | 0.969 | 0.532
8 | CGAACTAGGTCAAGGACACTGAATCTCCGCACGC | 3.08 | 3.94 | 4.67 | 1.55 | 2.66 | 3.49 | 3.04 | 0.782
9 | AGTCAAAGTTCACTAGGAAACGTAAGATTCAGCT | 3.48 | 4.86 | 5.62 | 3.98 | 3.71 | 1.3 | -0.55 | 3.64
10 | TCTTGTAGATCAGCAGGTTAACAAAGCTGGCCAA | 0.38 | 0.348 | -0.352 | 0.44 | 0.609 | 0.517 | -0.468 | -0.328
11 | GCTGCTAGGTCAGGTTGGTAAGCTAACGGGTACG | 2.26 | 2.6 | 3.55 | 0.418 | 1.02 | 1.7 | 0.477 | 0.193
12 | ACTCGGAGGACAAAGGTCAGTGCTACGCCAGTGA | 4.71 | 5.37 | 4.99 | 1.36 | 4.26 | 3.38 | 0.657 | 1.11
13 | AGAATGAGGTTATTAAGATCAGGGAGTTGCGGTC | 0.826 | 1.05 | 0.672 | 1.99 | 1.78 | 2.17 | 0.897 | 1.39
14 | TCTCGTAGATCAAAGGTTAAGAAAGCCGAAGCCT | 1.36 | 1.65 | 0.587 | 0.764 | 2.94 | 1.14 | -0.441 | 0.265
15 | ACTAGTTGGTCAGCTGAGGCCACACACAATTCGG | 1.35 | 0.493 | 1.14 | 0.0642 | 0.0882 | 3.64 | 1.45 | 0.0276
16 | ATACCAAGGTGATCGTGAGGTCGCTGATACTAAC | 1.68 | 2.37 | 0.989 | 0.175 | 1.43 | 3.3 | 2.48 | 1.6
17 | ACTATTAGTTGCCTTAGGGCAACCGATACGACGC | 0.893 | 0.429 | 0.732 | 0.351 | 0.447 | 1.46 | 0.815 | 0.176

Row | Sequence | PBM binding z-score [1] | PBM binding z-score [2] | PBM binding z-score [3] | PBM binding z-score [4] | PBM binding z-score [5] | PBM binding z-score [6] | PBM binding z-score [7] | PBM binding z-score [8]
18 | CTCGAAACGTCGTGCTCAGGTGAGTATACCAAAC | -0.132 | -0.476 | -0.311 | -0.187 | -0.479 | 0.94 | 0.555 | -0.446
19 | CCTTACGGGTCACTGAGAGGTTATAGCATTTGGA | 3.75 | 6.72 | 4.64 | 1.75 | 5.62 | 3.46 | 0.613 | 1.78
20 | CGTCAAAGTTCAAGGTAACTTAACAGAAAGCAGC | 3.81 | 5.06 | 6.29 | 4.24 | 4.36 | 2.71 | 0.957 | 2.74
21 | TCTTGTAGATCCACAGGAGGTTAAGAAAGATCGA | 0.545 | 0.509 | 0.319 | 0.48 | 0.994 | 0.962 | 0.0268 | -0.139
22 | TCGAGTACGTTACCAATGGGGCATTCAGCTTTCT | 0.0384 | -0.336 | -0.335 | 3.13 | -0.358 | -0.315 | -0.201 | 1.2
23 | TCTAGCAGGCCAGAGGGTCACTCCAGAGGTACGG | 2.59 | 2.1 | 1.86 | -0.234 | 1.97 | 1.38 | -0.258 | 0.403
24 | CGTCCAAGGTCATAGGACGTCAGTGAAGACAGAT | 3.37 | 5.58 | 5.4 | 3.74 | 5.36 | 3.83 | 2.24 | 3.01
25 | TCGAGTAGGTTAGTCGGGGCATTCGGCCAACATA | 0.848 | -0.0623 | 0.0417 | -0.081 | -0.218 | 0.974 | -0.521 | 0.124
26 | CCTCGGAGAACAGAAGGTCAGAGCTGTCCGCTTT | 2.93 | 2.11 | 1.99 | 0.355 | 2.01 | 1.77 | -0.175 | 0.014
27 | AGAACGAGGGCACGCCGAGTTGATAGCAGAGTAG | 1.2 | 1.96 | 2.36 | 1.75 | 1.47 | 1.96 | -0.089 | 1.81
28 | TCTGCTAGGTCAACGATGGTCTGCTAATCTGCTA | 2.72 | 3.69 | 4.4 | 0.993 | 2.25 | 2.6 | 0.712 | -0.658
29 | ACTAGCAGGCCAAGTTTGGGTTACTCAAACAAAG | 0.5 | 0.339 | 0.295 | -0.22 | -0.21 | 0.547 | -0.383 | -0.21
30 | TGCCAAAGTTCAAAGGTAACGTAAGTATCCACAC | 3.8 | 6.37 | 6.18 | 4.65 | 7.16 | 3.44 | -0.0439 | 5.01
31 | TATCCTAGGTCATGCGGGCCAGTATAGTGTCGGC | 3.12 | 4.06 | 4.98 | 1.6 | 3.59 | 3.43 | 1.91 | 1.29
32 | CCTTACGGGTCACTGACAGGTTATAACATTTGGA | 3.33 | 5.87 | 4.56 | 1.78 | 5.31 | 3.12 | 0.436 | 1.21
33 | TAGCCTAGGTCATGCGCGCCAGTATAGTGTCGGC | 3.06 | 4.02 | 4.19 | 0.635 | 3.16 | 3.17 | 1.27 | 0.448
34 | ACAGACCGGTGATGAAGGTAACTCAGGCTATCAT | -0.0627 | -0.0765 | 0.11 | -0.318 | -0.04 | 0.648 | -0.0295 | -0.605
